Screening results as filed in PubChem BioAssay.
HCV inhibitor: HCV inhibition. Huh7.5.1 HCVcc-Cre infection, luciferase reporter, 44 h. AID 651820. Potency, µM (top dose mostly 41.8 µM), usual class: inhibitors. actives 3.4% (n = 340,000)
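Antiviral activity was scored by luciferase reporter output from cells infected with HCVcc-Cre (~0.5 moi) in presence of compound, 44 h infection period, cells seeded 1,000/well 4 h prior.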
AMA1-RON2 inh: disrupts binding of P. falciparum AMA1 to RON2; Potency, µM (titrated, usually from 58.2 µM), usual class: inhibitors; AlphaScreen AMA1-biotinylated RON2 peptide binding; actives 0.2% (n = 360,000); note: nearly all actives have a fitted effect of over 45% in size
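AMA1 (3D7) with his tag at 25 nM final met compounds first, then biotinylated RON2 peptide at 25 nM; detection used donor plus acceptor beads, 10 µg/mL apiece, read by AlphaScreen after 30 min at room temperature.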
Cycloheximide cs: counter-screen for Shiga toxin inhibitors: cycloheximide protein synthesis inhibition; max response, %; cell reporter, cycloheximide protein synthesis inhibition counterscreen; AID 2314; actives 12% (n = 300,000); in the data active = max response mostly above about 13%, no sharp cut-off; inactive = mostly below about 14%; note: read at 38.3 µM for the half of the compounds with a filed dose
Shiga toxin inh: inhibitors of Shiga toxin in Vero cells | AID 2315 | actives 9.2% (n = 290,000) | Vero cells, Shiga toxin protein synthesis inhibition reporter | inhibition, % at 38.7 µM; in the data active = inhibition mostly above about 28%, no sharp cut-off; inactive = mostly below about 43%
Pf growth 48h: inhibits P. falciparum growth in the first generation, 48 h; P. falciparum luciferase growth in erythrocytes, 48 h; Potency, µM (doses to about 28.7 µM), most hits filed as inhibitors; actives 5.9% (n = 310,000)
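Luciferase-expressing parasites in RBCs, 2% Hct / 0.1% parasitemia final; RPMI 1640 + 0.5% Albumax; 37 C, 5% CO2, one generation; luminescence read-out, lower signal = inhibition.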
Pf growth 96h: P. falciparum growth inhibition at 96 hour, primary screen for plastid delayed-death inhibitors | Potency, µM (highest dose often 28.7 µM), most hits filed as inhibitors | AID 504834 | actives 6.9% (n = 320,000) | P. falciparum luciferase reporter growth, 96 h
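P. falciparum expressing integrated firefly luciferase grown in erythrocytes (2% hematocrit, 0.05% parasitemia final) with compounds for 96 hours at 37 C, 5% CO2. Growth inhibition read as loss of luminescence after adding luciferase detection reagent.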
Hits are given with their value; 0 = inactive; ? = inconclusive; - = no result shown; + = active, no number; ! = not confirmed by another sample; [ ] = another dose, or the depositor's remark. The list is not random: actives were taken first. Their share in the collection is about 21%. Unless noted, calls come from the whole dose curve; as a rule, active = well fitted curve in the direction sought with a large enough effect; inconclusive = small, poorly fitted or top-dose-only effect, or another doubt; inactive = no such curve, though single readings can be large; an effect the other way counts as inactive or inconclusive.

SMILES | HCV inhibitor | AMA1-RON2 inh | Cycloheximide cs | Shiga toxin inh | Pf growth 48h | Pf growth 96h
COc1ccc(OC)c(NC(=O)C2CCCN2C(=O)OCc2ccccc2)c1 (configuration not stated) | ? | 0 | 0 | 0 | 13µM | 0
O=C(CSc1nnc(-c2ccc(Cl)s2)o1)N1CCCc2ccccc21 | 0 | 0 | 0 | 0 | 0 | 0
Cc1ccc(NC(=O)NCCN2CCCCC2)cc1 | 0 | 0 | 8.8 | 0 | 0 | 0
O=c1c2ccccc2nnn1-c1ccc(Br)cc1 | 0 | 0 | 44 | 97 | 0 | 0
Cc1cc(C)cc(OCC(=O)Nc2cc(C)on2)c1 | 0 | 0 | 0 | 0 | 0 | 0
Cc1cccc(-n2ncc3c2CCCC3NC(=O)CCN2Cc3ccccc3C2=O)c1C (configuration not stated) | 0 | 0 | 0 | 0 | ? | ?
Cc1ccc2c(c1)N(CC(=O)N1CCCCC1)C(=O)C(C)O2 (configuration not stated) | 0 | 0 | 0 | 0 | 0 | 9.28µM
COC(=O)c1ccc(C#Cc2ccccc2)o1 | 0 | 0 | 56 | 0 | 0 | 0
Cc1ccc(NC(=S)N(CCN(C)C)Cc2cc3cc(C)cc(C)c3[nH]c2=O)cc1 | ? | 0 | 0 | 0 | ? | 0
Cn1nnnc1SCC(=O)Nc1ccc2c(c1)OCO2 | 0 | 0 | 26 | 114 | 0 | ?
O=C(OC1CCN(c2ncc(C(F)(F)F)cc2Cl)CC1)c1ccccc1 | 0 | 0 | 0 | 0 | 0 | 0
CC(=O)Nc1ccc(C(=O)OCC(=O)c2cccc([N+](=O)[O-])c2)cc1 | 0 | 0 | 0 | 0 | 0 | 0
Cc1cc(C)cc(NC(=O)c2cc(C)nc3ccccc23)c1 | 0 | 0 | 0 | 0 | ? | 12µM
CCOC(=O)C1CCCN(C(=O)CN2C(=O)/C(=C/c3ccc(OC)cc3)Oc3ccccc32)C1 (configuration not stated) | ? | 0 | 0 | 29 | ? | 0
CCN(CC)C1CCN(C(=O)c2ccc(OC3CCN(C(=O)CCOC)CC3)cc2)C1 (configuration not stated) | - | 0 | - | - | - | -
Cc1ccc(CCNC(=O)C2CCN(S(=O)(=O)c3ccc4c(c3)NC(=O)C(C)S4)CC2)cc1 (configuration not stated) | 6.3µM | 0 | 0 | 0 | ? | ?
Cc1cc(N)n2ncc(-c3ccccc3)c2n1 | ? | 0 | 58.1 | 71.9 | - | 0
CCOC(=O)C1CCCN(C(=O)CC(C)c2ccccc2)C1 (configuration not stated) | 0 | 0 | 101 | 169 | 0 | 0
O=C1c2c(O)cc(O)cc2O[C@H](c2ccc(O)c(O)c2)[C@H]1O | 0.56µM | 0 | 0 | 0 | - | -
CCc1ccc(C(O)c2ncc(-c3ccccc3Cl)[nH]2)cc1 (configuration not stated) | - | 0 | - | - | - | -
Cc1cc2c(cc1Cl)C(c1ccccc1C)CC(=O)O2 (configuration not stated) | - | - | 0 | 0 | - | -
Cn1c(=O)c(C(=O)N2CCc3ccccc32)cc2cccnc21 | 0 | 0 | - | - | 0 | 0
Cc1cc(C)c(NC(=O)CS)c(Cl)c1 | 0 | 0 | 0 | 0 | 0 | ?
CCn1cc([N+](=O)[O-])c(C(=O)N2N=C(c3ccc(O)c(OC)c3)CC2c2ccccc2O)n1 (configuration not stated) | ? | 0[2.32 µM] | 0 | 0 | ? | 15µM
CSCCC(NC(=O)COc1ccccc1)C(=O)N(C)Cc1cccc(F)c1 (configuration not stated) | 0 | 0 | - | - | ? | 0
SMILES | HCV inhibitor | AMA1-RON2 inh | Cycloheximide cs | Shiga toxin inh | Pf growth 48h | Pf growth 96h
Cn1c(C(=O)NC2CCCCC2)cc2sccc21 | 0 | 0 | 29 | 0 | 0 | -
CCn1c(C(=O)NC2CCC(C)CC2)cc2sccc21 (configuration not stated) | ? | 0 | 38 | 73 | 0 | 0
CC(=O)Oc1ccc(C(=O)Nc2cccc(C(=O)c3ccc(C)c(C)c3)c2)cc1 | ? | 0 | 0 | 0 | 11.7µM | 0
O=c1cc(-c2cccc(F)c2)[nH]c2cc(F)ccc12 | - | - | 0 | 0 | - | -
CCCN(CCC)CC(O)Cn1cc(/C=C/C(=O)c2cccs2)c2ccccc21 (configuration not stated) | ? | 0 | 0 | 0 | 7.4µM | 0
Cc1noc(NS(=O)(=O)c2ccc(N/C=C\C(=O)c3ccncc3)cc2)c1C | 0 | 0 | 0 | 0 | - | ?
CC1(C)CNC(=O)c2sc(NC(=O)c3ccccc3Cl)nc2C1 | 0 | 0 | 17 | 0 | 0 | 0
CCOc1cc2c(cc1OCC)C(C(=O)O)C(c1cc(OC)c(OC)c(OC)c1)N(C)C2=O (configuration not stated) | 0 | 0 | 0 | 0 | ? | ?
CC(C)CSc1nnc2c(n1)[nH]c1ccccc12 | 0 | 0 | 32.1 | 0 | - | ?
CCOC(=O)c1c(C)[nH]c(C(=O)COC(=O)[C@H](C)NC(=O)c2ccccc2Cl)c1C | 0 | 0 | 28 | 49 | 0 | 0
COc1ccc(Cl)cc1NC(=O)COC(=O)c1c(-c2ccccc2)noc1C | 4µM | 0 | - | - | ? | ?
O=C(CCc1nnc(CCCc2ccccc2)o1)NCC(F)(F)F | 0 | 0 | 36 | 39 | 0 | 0
O=C(O)CNc1nc(-c2ccccc2)nc2ccccc12 | 0 | 0 | 0 | 0 | 0 | 0
Cc1ccc(CNC(=O)CN2C(=O)C3(OCCCO3)c3ccccc32)cc1 | 0 | 0 | 0 | 0 | 0 | 10µM
COc1ccc(CCN2CC(C(=O)N(C)CCOc3ccccc3)CCC2=O)cc1 (configuration not stated) | 0 | 0 | 25.9 | 0 | 0 | 0
FC(F)(F)c1cnc(-c2cnc3c(-c4ccc(Cl)cc4)cnn3c2)c(Cl)c1 | 0 | 0 | 0 | 0 | 0 | 0
COc1ccc(CNc2nc3ccccc3n2CCN2CCOCC2)cc1 | 0 | 0 | 0 | 0 | ? | ?
COc1ccc(CC(=O)Nc2nc(OCC(F)(F)F)cnc2-c2ccc(Cl)cc2Cl)cc1 | - | 0 | - | - | - | -
O=C1ON(Cc2ccccc2)C(c2ccccc2)N1c1ccccc1 (configuration not stated) | 0 | 0 | - | - | - | -
CC(=O)c1sc(-c2ccc(Cl)cc2)cc1N | ? | 0 | 27 | 35 | 0 | ?
O=C(/C=C/c1ccc(Br)cc1)NC(=S)N1CCOCC1 | 0 | 0 | 54 | 67 | 0 | 0
O=[N+]([O-])c1ccc(NCc2ccc3c(c2)OCO3)cc1 | ? | 0 | 20.6 | 0 | 0 | ?
Nc1nn(-c2ccccc2Cl)cc1-c1nn[nH]n1 | ? | 0 | 0 | 0 | 0 | 0
O=C(CNC(=O)c1ccccc1)OC(C(=O)Nc1cc(C(F)(F)F)ccc1Cl)c1ccccc1 (configuration not stated) | ? | 0 | 0 | 0 | - | 13.1µM
O=C1CSc2cc(Cl)ccc2N1 | 0 | 0 | - | - | - | -
COc1ccc(C(CNC(=O)C(CC(C)C)NS(=O)(=O)c2ccc(C)cc2)N2CCOCC2)cc1 (configuration not stated) | 0 | 0 | - | - | ? | ?
Cc1cc(OCC(=O)c2ccc(F)cc2)ccc1N1C(=O)CCC1=O | 0 | 0 | 0 | 0 | 0 | 9.3µM
COc1ccc(C2=CC(=O)C[C@H](c3ccc(F)cc3)C2)c(OC)c1 | ? | 0 | - | - | ? | ?
COCCNC(=O)C1CCCN(C(=O)C2(c3ccc(Cl)cc3)CCCC2)CC1 (configuration not stated) | - | 0 | - | - | - | -
